We go through 40 compounds from PubChem BioAssay (Tox21).

Values joined by “and” are separate entries in the source; they are usually repeats but may differ in a detail not shown here. Equal entries are not always repeated. Results filed as inconclusive are left out. Entries that show only a call come without a potency. The source holds several records for some structures; these can differ, active in one and inactive in another. Active and inactive are the calls of the source. Calls follow the shape of the dose curve; as a rule, active = well fitted activation curve with a large enough effect in the repeat runs; inconclusive = weak or mixed curves; inactive = flat fitted curve, though single readings scatter.
Potency is read from the fitted curve at half-maximal effect.

The assay can be described thus: A CellTox Green Cytotoxicity Assay to monitor cytotoxicity in HepG2 cells - 32 hour (AID 1224883). Also: nearly all actives have a fitted effect of over 50% in size. Conditions: CellTox Green fluorescence; series mostly up to 76.8 µM. An excerpt:
National Center for Advancing Translational Sciences [NCATS]
NIH Chemical Genomics Center [NCGC]
U.S. Environmental Protection Agency [EPA]
National Institutes of Environmental Health Sciences [NIEHS]
National Toxicology Program [NTP]
Cell-based models are critical for drug discovery. Determining the natural cytotoxic effects resulting from test compounds is an essential research activity. A CellTox Green Cytotoxicity Assay to monitor cytotoxicity in real time of continues cell culture during 40 hours of the compound treatment was used to screen Tox21 10K library compounds in HepG2 cells. CellTox Green Cytotoxicity Assay is a nonlytic, homogeneous, biofluorescent method to measure cytotoxicity in cell culture after experimental manipulation. The assay system uses a proprietary asymmetric cyanine dye that is excluded from viable cells but preferentially stains the dead cell's DNA. […] Viable cells produce no appreciable increases in fluorescence. Therefore, the fluorescence signal produced by the binding interaction with dead cell DNA is proportional to cytotoxicity.
The mixture of HepG2 cell suspension and reagents were dispensed at 600cells/6 ul/well in 1536-well tissue culture treated black solid bottom plates using a Multidrop dispenser. After the assay plates were incubated at a 37 C/5% CO2 incubator for 5 hours, 23 nL of compounds dissolved in DMSO, positive and negative controls was transferred to the assay plate by a pintool work station. The plates were incubated at 37 C for 40 hours. The fluorescence intensity were measured at 0h, 8h, 16h, 24h, 32h and 40h time points using ViewLux plate reader during compound treatment.
As for `CC1=C(C(=O)OC(C)C)C(c2cccc([N+](=O)[O-])c2)C(C(=O)OC2CN(C(c3ccccc3)c3ccccc3)C2)=C(N)N1` (stereo not given), the Potency was 23.9 µM (active).

With `COC(=O)C1=C(C)NC(C)=C(C(=O)OCCc2ccc(N3CCN(C(c4ccccc4)c4ccccc4)CC3)cc2)C1c1cccc([N+](=O)[O-])c1` (stereo not given), the Potency result was “inactive”.

As to `C[n+]1ccn(Cc2ccccc2)c1`, the Potency result is “inactive”.

For `CN(C/C=C/C#CC(C)(C)C)Cc1cccc2ccccc12`, the Potency result was “inactive”.

In the case of `CN(C)c1ccc(C2(c3ccc(N(C)C)cc3)OC(=O)c3cc(N(C)C)ccc32)cc1`, the Potency entry is “inactive”.

For `CC(C)(C)c1ccc(C(=O)O)cc1`, the Potency result was “inactive”.

For the compound `O=S1(=O)CC(Cl)(Cl)C(Cl)(Cl)C1`, the Potency was 7.76 µM (active).

As for `O=C(Nc1cccc(C(F)(F)F)c1)c1cc(Br)cc(Br)c1O`, the Potency is 17.4 µM (active).

With `CCc1oc2ccccc2c1C(=O)c1cc(Br)c(O)c(Br)c1`, the Potency result is “inactive”.

For the compound `COc1c(C)c2c(c(O)c1C/C=C(\C)CCC(=O)O)C(=O)OC2`, the Potency entry is “inactive”.

Take `O=C(N/N=C/c1ccccc1O)c1ccncc1`: the Potency result is “inactive”.

Take `Cc1cc(O)c(C(C)(C)C)cc1Sc1cc(C(C)(C)C)c(O)cc1C`: the Potency is 61.5 µM (active).

For the compound `Oc1c(Cl)cc(Cl)c2cccnc12`, the Potency was 9.52 µM (active).

Turning to `CCC(Cl)C(Cl)C(Cl)CC(Cl)C(Cl)C(C)Cl` (stereo not given), the Potency result was “inactive”.

`Cc1ccc(-n2nc(C(C)(C)C)cc2NC(=O)Nc2ccc(OCCN3CCOCC3)c3ccccc23)cc1`: the Potency entry was “inactive”.

As for `CN(C)CCCOC1(Cc2ccccc2)CCCCCC1`, the Potency result was “inactive”.

`C=CC(=O)OCCn1c(=O)n(CCOC(=O)C=C)c(=O)n(CCOC(=O)C=C)c1=O`: the Potency was 43.6 µM (active).

`CC(=O)OCC(C)OC(C)=O` (stereo not given): the Potency result is “inactive”.

Consider `CCCCCCCCOC(=O)c1ccc(O)cc1`, for which the Potency result is “inactive and 43.6 µM (active)”.

For the compound `O=C(Nc1ccc(Oc2ccc(Cl)cc2)c(Cl)c1)c1cc(I)cc(I)c1O`, the Potency entry is “inactive”.

In the case of `CCN(C(=O)c1cc(C)cc(OC[C@H](C)Nc2ccncc2)c1)C(C)C`, the Potency entry is “inactive”.

`CCCCCCCCCCCCCCCS(=O)(=O)Oc1ccccc1`: the Potency result was “inactive”.

Take `CC(C)=CCOc1ccc(/C=C/C(=O)c2ccc(OCC=C(C)C)cc2OCC(=O)O)cc1`: the Potency result was “inactive”.

On to `CCCCN(CCCC)C(=O)N(CCCC)CCCC`, for which the Potency entry is “inactive”.

Regarding `Cn1cc(C(=O)[C@@H]2CCc3nc[nH]c3C2)c2ccccc21`, the Potency entry was “inactive”.

On to `Nc1c2ccccc2nc2ccccc12`, for which the Potency is 12.1 µM (active) and 10.7 µM (active).

`O=c1cc(-c2ccc(O)cc2)oc2cc(O)cc(O)c12`: the Potency result is “inactive and 38.9 µM (active)”.

`Cc1cc(N)c(S(=O)(=O)O)cc1Cl`: the Potency entry is “inactive”.

As to `CCCCCCCCCCC=O`, the Potency result is “inactive”.

As to `Oc1ccc2cc(SSc3ccc4cc(O)ccc4c3)ccc2c1`, the Potency entry is “inactive”.

Consider `Oc1cccc2cc3cccc(O)c3c(O)c12`, for which the Potency result is “inactive”.

For the compound `O=C(O)c1c(Cl)cccc1Cl`, the Potency entry is “inactive”.

For `O=[N+]([O-])c1ccccc1Nc1ccccc1`, the Potency result is “inactive”.

Take `O=C(c1ccc(O)cc1O)c1ccc(O)cc1O`: the Potency result is “inactive”.

In the case of `OCCCCCCCCCCCCBr`, the Potency result was “inactive”.

With `NC(=O)NS(=O)(=O)c1ccc(N)cc1`, the Potency entry was “inactive”.

`C[n+]1cc2c3c(ccc2c2ccc4cc5c(cc4c21)OCO5)OCO3`: the Potency was 0.585 µM (active).

Turning to `O=C1c2ccccc2Cc2ccccc21`, the Potency entry was “inactive”.

For the compound `CCOc1nc2cccc(C(=O)OC(C)OC(=O)OC3CCCCC3)c2n1Cc1ccc(-c2ccccc2-c2nn[nH]n2)cc1` (stereo not given), the Potency is 43.6 µM (active).

In the case of `CCCCN1CCCC[C@H]1C(=O)Nc1c(C)cccc1C`, the Potency result was “inactive”.
